Bioassay records from PubChem BioAssay.
Sampled rows, rich in hits. Any-hit rate of the full collection: about 3.7%.
NALP3 yeast inh = NALP3 inhibition in yeast; inhibition, % at 10 µM; AID 2825; Yeast reconstituted NLRP3/ASC/caspase-1, beta-gal luminescence, 24 h; 330,000 tested, 0.39% active;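 active means inhibition of 50% or more; inactive means inhibition below 50%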
PfHsp90 set2 = reduces growth (ATP signal) of yeast expressing P. falciparum Hsp90; AID 504621; S. cerevisiae expressing PfHsp90, BacTiter-Glo ATP, 48 h; yeast lacking PDR1 and PDR3 efflux regulators; 310,000 tested, 0.32% active; inhibition, % at 9.4 µM;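 active means every replicate shows inhibition above about 80%, whatever the replicate mean, limit read from the data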
TIM10 inh = growth inhibitors of TIM10 yeast strain | 330,000 tested, 1.4% active | inhibition, % at 10 µM | S. cerevisiae TIM10 strain growth, BacTiter-Glo luminescence, 24 h;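 active means inhibition of 40% or more at the single tested concentration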;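 further: wild-type TIM10 isogenic control strain grown at permissive 25 °C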
tim23-1 inh = growth inhibitors of tim23-1 mutant yeast | S. cerevisiae tim23-1 growth, BacTiter-Glo luminescence, 24 h | inhibition, % at 20 µM | 330,000 tested, 1.3% active;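 active means growth inhibition of the mutant yeast at or above 50%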;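 further: temperature-sensitive mutant grown at 25 °C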
tim10-1 inh = tim10-1 yeast growth inhibition | inhibition, % at 20 µM | 330,000 tested, 2.2% active | S. cerevisiae tim10-1 ts strain growth, BacTiter-Glo, 24 h;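 active means inhibition of at least 40%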;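 further: mutant grown at 25 °C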
tim23-1 confirm = tim23-1 yeast growth inhibition, confirmed | shares compounds with tim23-1 inh | S. cerevisiae tim23-1 growth, BacTiter-Glo luminescence, 24 h | inhibition, % at 20 µM | 4,400 tested, 83% active | AID 463218;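 active means inhibition above about 39% in either of two replicate wells at 20 µM, limit read from the data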;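 further: temperature-sensitive tim23-1 mutant grown at 25 °C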
Numbers stand for hits; – = inactive; · = no result given.

SMILES	NALP3 yeast inh	PfHsp90 set2	TIM10 inh	tim23-1 inh	tim10-1 inh	tim23-1 confirm
COc1ccc(NC(=O)CSc2nc(C(C)C)nc3c2c(=O)n(C)c(=O)n3C)c(OC)c1	–	–	–	–	–	·
Cc1cc(C)c(C)c(S(=O)(=O)Nc2ccc(OCC(=O)O)cc2)c1C	–	–	–	–	–	·
O=C(Nc1ccc(N2CCN(C(=O)c3cccs3)CC2)cc1)c1ccc(Br)o1	–	–	–	55.0	–	54.5
O=C(Nc1ccc2nc(-c3ccc(Br)o3)[nH]c2c1)c1ccco1	–	–	–	56.8	–	66.5
CC1Cc2ccccc2N1C(=O)COC(=O)c1ccc([N+](=O)[O-])o1 (stereo not drawn)	–	–	–	57	–	48
CC(=O)c1c(O)c(C)c(-c2ccccc2)n(-c2ccccc2)c1=O	–	–	–	56	–	43
CC(C)CNS(=O)(=O)c1ccc(S(=O)(=O)N2CCN(C3CCCC3)CC2)cc1	–	–	–	–	–	·
Cc1ccccc1-c1nn2c(-c3ccccc3)nnc2s1	–	–	–	53	–	51
COc1ccc2nc(Sc3c([N+](=O)[O-])nc(C)n3Cc3ccccc3)[nH]c2c1	–	·	–	–	–	·
CCC(=O)NC(c1cccs1)c1cc(Cl)c2cccnc2c1O (stereo not drawn)	–	101.5	–	51.3	–	70.1
O=C(Nc1ccc(NC(=O)c2cccs2)cc1)c1ccc(Br)o1	–	·	–	–	–	·
COc1cccc(NC(=S)N2CCC(c3ccc(C)cc3)C2)c1 (stereo not drawn)	–	–	–	53	–	–
CCCCN(CC)c1nc(N)c2c(N)nc(OCC)cc2c1C#N	–	–	–	56.0	–	43.9
O=C(CSCc1nc2ccccc2[nH]1)Nc1ccc2ccccc2c1	–	–	–	–	–	·
CCNC(=S)N/N=C1\CCCCc2ccccc21	–	–	–	–	–	·
O=C(COC(=O)CN1C(=O)c2ccccc2C1=O)NC1CCCCC1	–	–	–	–	–	·
Fc1cccc(-c2cc3nc4c(c(N5CCC6(CC5)OCCO6)n3n2)CCCC4)c1	–	–	–	52.5	–	–
CN(C)/C=C1/C=C(c2ccccc2)OC1=O	–	–	–	56	–	41
O=[N+]([O-])c1ccccc1S(=O)(=O)Oc1ccc(/C=N/n2cnnc2)cc1	–	–	–	–	–	·
COc1ccc(OC)c(C(=O)c2coc3cc(Br)c(O)c(Br)c23)c1	–	–	–	58	–	46
CC(C)c1ccc(NC(=O)C(c2ccccc2)N2CCC3(CC2)OCCO3)cc1 (stereo not drawn)	–	–	–	52.1	–	50.2
COc1cc(NC(=O)COC(=O)c2n[nH]c3ccccc23)c(C)cc1[N+](=O)[O-]	–	–	–	–	–	·
CN(C1CCCCC1)S(=O)(=O)CCNC(=O)c1ccccc1	–	·	–	–	–	·
S=C1CCC(c2ccc(Cl)cc2)=NN1c1ccccc1	–	–	–	50.5	–	–
c1ccc2[nH]c(CSc3nc4ccccc4o3)nc2c1	–	–	–	54.4	–	54.9
SMILES	NALP3 yeast inh	PfHsp90 set2	TIM10 inh	tim23-1 inh	tim10-1 inh	tim23-1 confirm
CSc1nnc(C)c(/C=C/NOCc2ccc(Cl)cc2)n1	–	–	–	53.7	–	72.2
Oc1c(Br)cc(Br)cc1CNc1cnc2ccccc2c1	–	–	–	72	–	65
C=CCN1C(=O)C(O)=C(C(C)=O)C1c1ccccc1F (stereo not drawn)	–	–	–	–	–	·
CC1(C)CC(=O)C(N=Nc2cc(Cl)c(Cl)c(Cl)c2)=C(O)C1	–	–	–	–	–	·
CCn1cc(Br)c(C(=O)Nc2cccc(Cl)c2)n1	–	–	–	59	–	52
CCC(=O)NC(c1cc(Cl)c2cccnc2c1O)C(C)C (stereo not drawn)	–	–	–	52.4	–	52.5
COc1ccc(OC)c(S(=O)(=O)NCC(c2ccco2)N2CCc3ccccc3C2)c1 (stereo not drawn)	–	·	–	–	–	·
Cc1ccc(C(=O)N/N=C/c2ccc(-c3ccc(Br)cc3[N+](=O)[O-])o2)o1	–	–	–	50	–	67
COc1ccccc1NC(=O)Cn1cc(C(=O)C2CC2)c2ccccc21	–	–	–	–	–	·
NS(=O)(=O)c1ccc(N2N=C(c3ccccc3)CC2c2cccc(Br)c2)cc1 (stereo not drawn)	·	–	–	52	–	–
Cc1ccc(S(=O)c2snnc2C)cc1 (stereo not drawn)	–	–	–	–	–	·
COC(=O)c1sccc1NC(=O)Nc1ccc(C)c(C)c1	–	–	–	59.7	–	49.1
CCc1noc(C)c1C(=O)NNC(=O)COc1ccc(C)c(C)c1	–	·	–	–	–	·
CCOC(=O)C1CCN(C(=S)Nc2ccccc2)CC1	–	–	–	–	–	·
CC(C)CC1Nc2ncnc(N3CCN(c4ccccn4)CC3)c2N(Cc2ccccc2)C1=O (stereo not drawn)	–	–	–	–	–	·
CC(Sc1nnnn1-c1ccc(O)cc1)C(=O)NNC(=O)c1ccc(F)cc1 (stereo not drawn)	–	–	–	–	–	·
COCCOC(=O)c1[nH]c2c(c1C)C(=O)C(C(=O)OC)C(C)C2 (stereo not drawn)	–	–	–	–	–	·
NC(=S)NNc1cc(Cl)cc(Cl)c1	–	–	–	57.7	–	69.8
CC(=O)Nc1ccc(S(=O)(=O)NCCOc2ccc(Cl)cc2C)cc1	–	–	–	–	–	·
COc1ccc(-c2c(C)nn3c(N4CCCCCC4)cc(C)nc23)cc1OC	–	–	–	53.9	–	56.8
CN1CCSc2ccc(C(=O)NCc3cccc(Br)c3)cc21	–	–	–	53.1	–	50.3
O=C(COC(=O)c1ccc(N2CCCC2=O)cc1)c1ccccc1	–	–	–	–	–	·
O=[N+]([O-])c1ccccc1CNc1ccc(F)c(Cl)c1	–	–	–	–	–	·
O=C(Nc1ccc(-c2noc(CCc3ccccc3)n2)cc1)c1ccco1	–	–	–	55.1	–	61.1
COc1cc(NC(=O)c2ccc(C)cc2C)ccc1NC(=O)c1cccs1	–	–	–	–	–	·
SMILES	NALP3 yeast inh	PfHsp90 set2	TIM10 inh	tim23-1 inh	tim10-1 inh	tim23-1 confirm
COc1ccccc1/C=C1\C(=O)Nc2ccccc21	–	–	–	61.7	–	46.0
O=C(Cc1ccccc1)c1ccc(Cl)cc1	–	–	–	–	–	·
Cc1ccc(S(=O)(=O)N2C[C@@H]3[C@H]4CC[C@H](C4)[C@@H]3[C@@H](C)[C@H]2c2ccco2)cc1	·	–	–	50.4	–	–
COc1cccc(CNC2CCCc3ccccc32)c1OC (stereo not drawn)	–	–	–	–	–	·
CCOC(=O)c1[nH]c(C)c(C(=O)OCC(=O)N(CC)C2CCS(=O)(=O)C2)c1C (stereo not drawn)	–	–	–	–	–	·
O=Cc1cccnc1SCc1ccccc1	–	–	–	57.2	–	61.3
Cc1ccc(OCCCN2C(=O)C(=O)c3cccc(C)c32)cc1	–	–	–	52.7	–	62.5
